From PubChem BioAssay (NCI) come the findings set out here.

Compounds without any hit were thinned out: in the full panel of roughly 83,000, 20% have a hit.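 In brief: 96-well plates, 48 h treatment, single concentration, percent growth endpoint.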 A number with no mark means an inactive call. Calls of active or inactive are those of the source. The calls were made as follows: active = growth percent below 10; inactive = the rest.

What all share (assay): NCI-60 one-dose screen, 48 h (100 = growth as untreated, 0 = no growth, -100 = all killed)
In one assay the test system is SK-MEL-2 melanoma. Conditions: 10 µM unless noted.
Another assay concerns EKVX NSCLC. Conditions: 10 µM unless noted.
The next assay deals with UO-31 renal. Particulars: 10 µM unless noted.
Another assay has as its system TK-10 renal. Conditions: 10 µM unless noted.
In another assay the test system is A498 renal. Conditions: 10 µM unless noted.
The next assay has as its system CCRF-CEM leukemia. Conditions: 10 µM unless noted.
A further assay deals with MOLT-4 leukemia. Conditions: 10 µM unless noted.
For the next assay, the system named is SR leukemia. Conditions: 10 µM unless noted.
Another assay relates to RPMI-8226 leukemia. Particulars: 10 µM unless noted.
The test system of a further assay is OVCAR-8 ovarian. Particulars: 10 µM unless noted.
For a further assay, the system named is OVCAR-5 ovarian. Conditions: 10 µM unless noted.
A further assay has as its system OVCAR-4 ovarian. Particulars: 10 µM unless noted.
The next assay deals with SK-OV-3 ovarian. Conditions: 10 µM unless noted.
Another assay has as its system IGROV1 ovarian. Conditions: 10 µM unless noted.
Another assay deals with OVCAR-3 ovarian. Conditions: 10 µM unless noted.
A further assay has as its system HS 578T breast. Conditions: 10 µM unless noted.
The subject of a further assay is NCI/ADR-RES ovarian. Conditions: 10 µM unless noted.
The subject of the next assay is ACHN renal. Conditions: 10 µM unless noted.
The subject of a further assay is CAKI-1 renal. Particulars: 10 µM.
For the next assay, the system named is SN12C renal. Particulars: 10 µM unless noted.

Take `Cc1c(NC(=O)c2sc3nc4c(cc3c2N)CN(Cc2ccccc2)CC4)cccc1C(F)(F)F`: the growth with SK-MEL-2 melanoma was 49.5%; with EKVX NSCLC, 62.1%; with UO-31 renal it was 65.6%; in the assay on TK-10 renal, 96%; in the assay on A498 renal, 52%; in the assay with CCRF-CEM leukemia, 15.6%. In addition, the growth in the assay with MOLT-4 leukemia is 25.9%; in the assay on SR leukemia, 20.1%; in the assay on RPMI-8226 leukemia, 36.3%; with OVCAR-8 ovarian, 63.1%; in the assay on OVCAR-5 ovarian it was 79.6%; with OVCAR-4 ovarian it was 60%. The growth with SK-OV-3 ovarian was 77.8%; with IGROV1 ovarian, 51%; with OVCAR-3 ovarian, 6.31% (active); with HS 578T breast, 31%; with NCI/ADR-RES ovarian, 43.7%.
With `COc1ccc(-c2nn(-c3ccc(NC(=O)Nc4ccc(Cl)c(Cl)c4)cc3)cc2-c2ccncc2)cc1Cl`, the growth is -35.5% (active) with SK-MEL-2 melanoma; 21.5% in the assay on EKVX NSCLC; 16.9% in the assay with UO-31 renal; 14.8% in the assay on ACHN renal; 3.8% (active) in the assay on CAKI-1 renal; 10.7% in the assay on A498 renal. Also, the growth in the assay with CCRF-CEM leukemia was 12.6%; with MOLT-4 leukemia it was 10.5%; in the assay with SR leukemia, 5.18% (active); in the assay with RPMI-8226 leukemia, -30% (active); in the assay on OVCAR-8 ovarian it was 11.6%; in the assay on OVCAR-5 ovarian it was 22.6%. Also, the growth in the assay with OVCAR-4 ovarian is 49.4%; in the assay on SK-OV-3 ovarian, 34.6%; in the assay on IGROV1 ovarian, 36.6%; in the assay with OVCAR-3 ovarian it was 7.34% (active); with NCI/ADR-RES ovarian it was 12.8%.
For the compound `COc1cc(C(=O)NNC(=O)c2ccccc2O)cc(OC)c1OC`, the growth in the assay on SK-MEL-2 melanoma is 80.2%; in the assay on EKVX NSCLC, 103%; in the assay with UO-31 renal, 74.3%; with TK-10 renal it was 85.6%; in the assay with A498 renal it was 75.8%; in the assay on CCRF-CEM leukemia it was 89.4%. Also, the growth in the assay with MOLT-4 leukemia is 74.6%; in the assay with SR leukemia, 77.8%; with RPMI-8226 leukemia, 86.8%; with OVCAR-8 ovarian it was 82.9%; with OVCAR-5 ovarian, 103%; in the assay on OVCAR-4 ovarian, 110%. In addition, the growth with SK-OV-3 ovarian was 87.8%; in the assay with IGROV1 ovarian, 98.8%; in the assay on OVCAR-3 ovarian, 109%; in the assay on HS 578T breast, 95.1%; with NCI/ADR-RES ovarian it was 94.5%.
As for `COc1ccc(-c2c(C#N)cnc(N)c2-c2nc3cc(C)c(C)cc3[nH]2)cc1`, the growth is 41.4% in the assay with SK-MEL-2 melanoma; 63% with EKVX NSCLC; 83.9% with UO-31 renal; 48.6% with TK-10 renal; 53.2% with ACHN renal; 82.9% in the assay on A498 renal. Moreover, the growth with CCRF-CEM leukemia was 90.5%; in the assay on MOLT-4 leukemia it was 104%; in the assay on SR leukemia, 20.2%; in the assay with RPMI-8226 leukemia, 81.3%; in the assay on OVCAR-8 ovarian, 43.6%; with OVCAR-5 ovarian, 102%. Besides, the growth with OVCAR-4 ovarian was 50.7%; in the assay on SK-OV-3 ovarian it was 46%; with IGROV1 ovarian, 36.4%; in the assay on OVCAR-3 ovarian, 55.7%; with NCI/ADR-RES ovarian, 50.2%.
Take `O=C(O)c1ccccc1C(=O)c1ccc(I)cc1`: the growth in the assay on SK-MEL-2 melanoma was 91.2%; in the assay on EKVX NSCLC it was 97.5%; in the assay on UO-31 renal, 99.4%; in the assay with TK-10 renal it was 95.6%; with ACHN renal it was 104%; with A498 renal it was 115%. Also, the growth in the assay on CCRF-CEM leukemia was 99.9%; with MOLT-4 leukemia, 94.3%; in the assay on SR leukemia, 101%; in the assay on RPMI-8226 leukemia, 97.7%; with OVCAR-8 ovarian, 107%; in the assay on OVCAR-5 ovarian, 107%. In addition, the growth is 109% in the assay with OVCAR-4 ovarian; 96.4% in the assay on SK-OV-3 ovarian; 98.4% in the assay with IGROV1 ovarian; 107% in the assay on OVCAR-3 ovarian; 104% in the assay on HS 578T breast.
Take `NS(=O)(=O)c1ccc(CCN2C(=O)/C(=C\c3ccc(Cl)cc3)C=C2c2ccc(Oc3ccccc3)cc2)cc1`: the growth in the assay with SK-MEL-2 melanoma was 73%; in the assay on EKVX NSCLC, 60.1%; in the assay with SN12C renal, 78.2%; in the assay on ACHN renal, 72.3%; with A498 renal it was 80.8%; with CCRF-CEM leukemia it was 81.4%. Further, the growth is 48.2% with MOLT-4 leukemia; 45.9% in the assay with SR leukemia; 60.4% in the assay on RPMI-8226 leukemia; 71.4% in the assay with OVCAR-8 ovarian; 76.7% with OVCAR-5 ovarian; 87.5% with OVCAR-4 ovarian. For the same compound, the growth with SK-OV-3 ovarian is 93%; in the assay on IGROV1 ovarian, 78.8%; in the assay with OVCAR-3 ovarian, 81.3%; in the assay on HS 578T breast, 98.8%; in the assay on NCI/ADR-RES ovarian it was 78.3%.
`COc1cc(-c2nc3ccccc3s2)ccc1OCc1nc2n(n1)S(=O)(=O)c1ccccc1N2c1ccccc1`: the growth is 98.5% in the assay with SK-MEL-2 melanoma; 95.4% in the assay on EKVX NSCLC; 82.4% in the assay with UO-31 renal; 121% in the assay with TK-10 renal; 107% in the assay on ACHN renal; 100% in the assay with A498 renal. Further, the growth with CCRF-CEM leukemia is 112%; in the assay on MOLT-4 leukemia, 80.5%; in the assay with SR leukemia, 23.7%; in the assay on RPMI-8226 leukemia it was 88.9%; in the assay on OVCAR-8 ovarian, 103%; in the assay with OVCAR-5 ovarian, 104%. Moreover, the growth in the assay on OVCAR-4 ovarian is 102%; in the assay with SK-OV-3 ovarian, 110%; in the assay with IGROV1 ovarian, 56.1%; in the assay on HS 578T breast, 97%; with NCI/ADR-RES ovarian, 107%.
As to `CCCCOc1c(N)cccc1C(=O)OCCN(CC)CC`, the growth in the assay with SK-MEL-2 melanoma is 96.6%; in the assay with EKVX NSCLC it was 104%; in the assay on UO-31 renal, 80.8%; with TK-10 renal, 81.8%; with A498 renal it was 90.5%; with CCRF-CEM leukemia, 90.6%. Moreover, the growth in the assay on MOLT-4 leukemia is 60.2%; in the assay on SR leukemia, 83.9%; with RPMI-8226 leukemia, 123%; in the assay on OVCAR-8 ovarian, 92.8%; with OVCAR-5 ovarian, 113%; with OVCAR-4 ovarian, 107%. For the same compound, the growth in the assay on SK-OV-3 ovarian is 108%; in the assay on IGROV1 ovarian, 104%; in the assay with OVCAR-3 ovarian it was 101%; with HS 578T breast it was 102%; in the assay on NCI/ADR-RES ovarian, 106%.
`Cc1ccc2c(C3C(C#N)=C(N)Oc4cc5ccccc5cc43)cc(=O)oc2c1` (stereo not drawn): the growth is 40% with EKVX NSCLC; 46.3% with SN12C renal; 47.3% in the assay with UO-31 renal; 47.6% in the assay with TK-10 renal; 50.6% in the assay on ACHN renal; 30.8% in the assay with A498 renal. The growth was 13% in the assay with CCRF-CEM leukemia; 20.8% in the assay on MOLT-4 leukemia; 16.9% in the assay on SR leukemia; 21.9% with RPMI-8226 leukemia; 24.5% in the assay with OVCAR-8 ovarian; 49.7% in the assay on OVCAR-5 ovarian. Further, the growth is 67.6% in the assay on OVCAR-4 ovarian; 28.3% with SK-OV-3 ovarian; 39.7% in the assay with IGROV1 ovarian; -4.72% (active) in the assay on OVCAR-3 ovarian; 51.6% in the assay on HS 578T breast.
